The list is not random: actives were taken first. Their share in the collection is about 5.2%.
PLK1 PBD block: PLK1 (human) polo-box domain binding inhibition. AID 720504. Potency, µM, without a hit: max response, negative = inhibition, usual class: inhibitors. P53350. 2.8% of 360,000 active. Plk1 PBD binding of FITC phosphopeptide, fluorescence polarization; also: series mostly up to about 57 µM; nearly all actives have a fitted effect of over 65% in size
TrxR1 substrate: substrates of rat thioredoxin reductase 1 | O89049 | purified TrxR1 substrate turnover, NADPH consumption readout | Potency, µM (top dose mostly 114 µM), without a hit: top-dose activity change, negative = substrate turnover | 0.01% of 390,000 active; also: nearly all actives have a fitted effect of over 50% in size
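Rat TrxR1, dispensed at 90 nM, was prereduced with 400 uM NADPH (final) for 5 min at ~22 deg C, then incubated with compound 15 min before 400 uM selenite. A first-read NADPH fluorescence drop versus no-compound background flagged substrates.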
Sfp PPTase inh: Sfp phosphopantetheinyl transferase inhibition | Biochemical Sfp PPTase activity, qHTS | 3.5% of 310,000 active | Potency, µM, for the others: largest response in the series, negative = inhibition, actives largely listed as inhibitors | Q9F4F7;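 also: the enzyme is Sfp with the accession as filed and its product quenches rhodamine fluorescence; 0% = enzyme reaction without inhibitor and -100% = no enzyme wells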
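Reaction rates are the 30-min fluorescence difference (ex 525, em 598 nm) in wells containing 15 nM Sfp, 5 uM rhodamine-CoA and 12.5 uM BHQ-2-YbbR at pH 7.6 with 10 mM MgCl2.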
IDH1 R132H inh: blocks human mutant IDH1 R132H enzyme; IDH1-R132H enzyme, NADPH consumption, diaphorase/resazurin fluorescence; Potency, µM (series often up to 76.6 µM), without a hit: at the top dose activity change, negative = inhibition, hits mostly inhibitors; 0.093% of 390,000 active; AID 602179; also: nearly all actives have a fitted effect of over 65% in size
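IDH1-R132H (0.5 ug/mL dispensed) in pH 7.5 Tris buffer was preincubated 30 min with compound, then given a substrate mix of 0.016 mM NADPH and 2 mM alpha-KG for 80 min at room temperature; remaining NADPH was read by diaphorase/resazurin fluorescence.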
VDR inh: inhibitors of human vitamin D receptor. P11473. VDR-SRC2-3 peptide fluorescence polarization, 2 h. Potency, µM, for the others: max response, negative = inhibition, usual class: inhibitors. 0.93% of 400,000 active
Target sequence (P11473 whole entry, looked up): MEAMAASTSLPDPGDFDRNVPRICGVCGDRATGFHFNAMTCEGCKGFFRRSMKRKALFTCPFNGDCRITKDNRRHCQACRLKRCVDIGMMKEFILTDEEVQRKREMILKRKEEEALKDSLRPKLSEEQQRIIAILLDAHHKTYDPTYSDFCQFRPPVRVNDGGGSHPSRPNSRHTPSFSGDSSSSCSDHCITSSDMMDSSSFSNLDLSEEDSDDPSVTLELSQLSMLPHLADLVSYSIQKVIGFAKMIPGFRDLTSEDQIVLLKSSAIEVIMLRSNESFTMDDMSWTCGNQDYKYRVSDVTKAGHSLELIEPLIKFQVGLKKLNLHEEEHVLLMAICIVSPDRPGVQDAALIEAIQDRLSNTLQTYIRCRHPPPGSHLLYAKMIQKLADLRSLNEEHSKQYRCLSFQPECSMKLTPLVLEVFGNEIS
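Compounds are added to VDR with labelled SRC2-3 coactivator peptide and held 2 h at room temperature. Inhibition of the VDR–peptide interaction is then read as a change in fluorescence polarization.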
TrxR1 inh: rat TrxR1 inhibition. AID 588453. Potency, µM (top dose mostly 114 µM), for the others: at the top dose activity change, negative = inhibition, most hits filed as inhibitors. recombinant rTrxR1, NADPH fluorescence consumption, selenite substrate. O89049. 1% of 390,000 active; also: nearly all actives have a fitted effect of over 65% in size
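Rat TrxR1 (90 nM in the dispensed reagent) was pre-reduced with 400 uM NADPH for 5 min at room temperature, then incubated with compound for 15 min. After 400 uM selenite was added, NADPH fluorescence (Ex 340/Em 450 nm) was followed for 8 min.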
Starred values were filed as active, the others as inactive; ? = inconclusive; nt = not tested or not shown; ! = a repeat was not active; [ ] = dose if it differs, or a comment. Calls follow the shape of the dose curve; as a rule, active = well fitted curve in the direction sought with a large enough effect; inconclusive = small, poorly fitted or top-dose-only effect, or another doubt; inactive = no such curve, though single readings can be large; an effect the other way counts as inactive or inconclusive. Unless noted, % is scaled to controls: 0 for no effect and ±100 for the full control effect; potency is read from the fitted curve at half-maximal effect.

SMILES	PLK1 PBD block	TrxR1 substrate	Sfp PPTase inh	IDH1 R132H inh	VDR inh	TrxR1 inh
COc1ccc(CC(=O)NC(=S)NNC(=O)COc2c(C)cccc2C)cc1	?	-15%	2%	-1%	-12%	?
CN(C)C(=O)Oc1ccc(Cl)c2cccnc12	1%	43%	24%	9%	7%	20%[57.1 µM]
COc1ccc(CN(C)S(=O)(=O)c2nnc(NC(=O)c3ccccc3Br)s2)cc1	-18%	4%	27%	23%	1%	7%
O=C(Cc1ccccc1)N1CCN(Cc2cccc(Br)c2)CC1	27µM*	-3%	50µM*	0%	-25%	0%
CCCCn1c(O)c(/C=C2\C=Nc3ccccc32)c(=O)[nH]c1=O	-20%	-10%	-8%	-1%	53%	?
COc1ccc(CNc2oc(-c3cccc4ccccc34)nc2P(=O)(OC)OC)cc1	3%	316%[57.1 µM]	50µM*	-4%	?	119%
NC(=S)c1cn(C2OC(CO)C(O)C2O)c2ncnc(N)c12 (stereo not given)	27µM*	8%	7.9µM*	-9%	?	-1%
O=C1NS(=O)c2cc([N+](=O)[O-])cc([N+](=O)[O-])c21 (stereo not given)	24µM*	-2%	18µM*	4%	?	1%
CCCOC(=O)c1cc2c(cn1)[nH]c1ccccc12	nt	nt	?	nt	-14%	nt
O=[N+]([O-])c1ccccc1CCl	-3%	9%	nt	17%	-6%	45µM*
Cc1ccc(Cl)cc1N1CCN(C(=O)c2cn(CC(C)C)c(=O)c3c2c2ccccc2n3C)CC1	nt	31%	nt	11%	-7%	38%
CN1CCc2cc3c(cc2[C@@H]1[C@@H]1OC(=O)c2c1ccc1c2OCO1)OCO3	nt	nt	3%	nt	-2%	nt
CCCSP(=S)(OCC)Oc1ccc(Cl)cc1Cl (stereo not given)	nt	nt	?	nt	7.1µM*	nt
CCOc1cc(OP(=S)(OC)OC)nc(CC)n1	nt	nt	?	nt	22µM*	nt
COc1ccccc1/C=C1\C(=O)NC(=S)N(c2ccccc2)C1=O	15µM*	7%	45µM*	-9%	50µM*	?
CC(C)CN1CCCC2(CCN(C(=O)Oc3ccccc3)CC2)C1	nt	nt	2%	nt	-16%	nt
O=C1NC(=O)C(=Cc2ccc(N3CCOCC3)o2)C(=O)N1	85%	-23%	-19%	8%	3%	?
CN1CCN(Cc2cc(C(C)(C)C)c(O)c(C(C)(C)C)c2)CC1	24µM*	7%	-18%	6%	-29%	?
COc1ccc(C#Cc2ccc3c(c2)O[C@H](CN(C)C(C)=O)[C@H](C)CN([C@@H](C)CO)S3(=O)=O)cc1	24µM*	nt	nt	-1%	nt	nt
CCCOc1ccc(C(=O)NC(=S)N2C[C@H]3C[C@H](C2)c2cccc(=O)n2C3)cc1	27µM*	2%	45µM*	-6%	-18%	-7%
COc1cc(/C=C(/C)[N+](=O)[O-])ccc1OCc1ccccc1Cl	2.4µM*	-1%	14µM*	46µM*	8.9µM*	?
c1ccc2sc(C3(N4CCCC4)CCCCC3)cc2c1	nt	nt	9%	nt	-24%	nt
CC(=O)Oc1ccc2c3c1OC1[C@@H](OC(C)=O)C=C[C@H]4[C@H](C2)N(C)CC[C@]314 (stereo not given in full)	nt	nt	25%	nt	2%	nt
O=C(O)c1cc(O)c(O)c(O)c1	nt	nt	8.9µM*!	nt	50µM*!	nt
CN1C(=O)C(=Cc2c(OCc3cnc(Cl)s3)ccc3ccccc23)C(=O)N(C)C1=O	4.7µM*	-2%	?	6%	?	?
SMILES	PLK1 PBD block	TrxR1 substrate	Sfp PPTase inh	IDH1 R132H inh	VDR inh	TrxR1 inh
CCCC(C)(COC(N)=O)COC(=O)NC1CC1 (stereo not given)	nt	nt	21%	nt	2%	nt
CCCCCc1cc(O)c2c(c1)OC(C)(C)C1CC=C(C)CC21 (stereo not given)	nt	nt	16%	nt	?	nt
COc1ccc(C[C@H]2c3cc(OC)c(OC)cc3CCN2C)cc1OC	nt	nt	13%	nt	0%	nt
O=c1[nH]c(=S)[nH]c(O)c1/C=C1/C=c2ccccc2=N1	1.3µM*	-3%	-19%	-6%	-20%	20µM*
CCN(CC)c1ccc(/C=C/[N+](=O)[O-])cc1	0%	-8%	?	3%	18µM*	?
NC(=O)CC[C@@H]1NC(=O)[C@H](Cc2ccccc2)NC(=O)[C@H](Cc2ccc(O)cc2)NC(=O)[C@@H](N)CSSC[C@@H](C(=O)N2CCC[C@H]2C(=O)N[C@@H](CCCN=C(N)N)C(=O)NCC(N)=O)NC(=O)[C@H](CC(N)=O)NC1=O	nt	nt	9%	nt	?	nt
COc1ccc(CCNC(=O)c2cnc3sc(N4CCCCCC4)nn3c2=O)cc1	nt	88%	nt	-4%	-4%	-4%
CC(C)[C@H](NC(=O)[C@H](CCC(=O)O)NC(=O)[C@H](Cc1ccccc1)NC(=O)[C@@H](C)NC(=O)[C@@H](N)Cc1ccc(O)cc1)C(=O)N[C@H](C(=O)NCC(N)=O)C(C)C	nt	nt	8%	nt	7%	nt
CCOP(=O)(OCC)O/C(=C/Cl)c1ccc(Cl)cc1Cl	nt	nt	16%	nt	3%	nt
COc1ccc(C=C2C(=O)NC(=S)NC2=O)cc1OC	21µM*	-4%	nt	-4%	40µM*	7.1µM*
CCN(CC)c1ccc(/C=C2\C(=O)NC(=S)N(c3ccc(OC)cc3OC)C2=O)o1	121%	-8%[57.1 µM]	nt	1%	8%	-30%[57.1 µM]
c1ccc([Se]c2c(-c3ccccc3)[se]c3ccccc23)cc1	nt	nt	1%	nt	63µM*	nt
CC(C)N(Cc1ccccc1)C(=O)CCS(=O)(=O)c1ccc2c(c1)oc(=O)n2C	17µM*	3%	4%	0%	-5%	-1%
O=C(CCl)NN=C(c1ccccc1)c1ccccc1	-19%	7%[57.1 µM]	1%	0%	-3%	14µM*
Cc1c(C)c2ccc(OCC(=O)N3CCN(Cc4ccccc4)CC3)cc2oc1=O	3%	-3%	nt	-18%	6%	-24%
CC1(C)[C@@H](O)C[C@H]2[C@](C)(O)[C@@H]3CC[C@H]4[C@@H](O)[C@@]3(C[C@@H](O)[C@@]21O)C[C@@]4(C)O	nt	nt	22%	nt	-8%	nt
